Bioassay records: PubChem BioAssay, several laboratories
DAX1 inh-1: blocks DAX1 repression of SF-1 activated StAR promoter. HEK293T StAR-luciferase reporter, SF-1/DAX-1 repression relief. inhibition, % at 6.8 µM. actives 1.1% (n = 370,000);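 active = inhibition above the mean over all tested compounds plus 3 SD, cut at about 3.6% in these data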;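 also: higher inhibition means more luminescence from relief of DAX-1 repression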
DAX1 inh-2: inhibitors of human orphan nuclear receptor DAX1 (NR0B1). P51843. HEK293 Gal4-DAX1 luciferase reporter, luminescence. inhibition, % at 6.75 µM. actives 0.99% (n = 340,000). AID 504766;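 active = inhibition above the mean over all tested compounds plus 3 SD, cut at about 4.2% in these data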;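 also: inhibition shows as a rise in luminescence from relieved DAX1 repression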
Target sequence (P51843 207-470 limits assumed): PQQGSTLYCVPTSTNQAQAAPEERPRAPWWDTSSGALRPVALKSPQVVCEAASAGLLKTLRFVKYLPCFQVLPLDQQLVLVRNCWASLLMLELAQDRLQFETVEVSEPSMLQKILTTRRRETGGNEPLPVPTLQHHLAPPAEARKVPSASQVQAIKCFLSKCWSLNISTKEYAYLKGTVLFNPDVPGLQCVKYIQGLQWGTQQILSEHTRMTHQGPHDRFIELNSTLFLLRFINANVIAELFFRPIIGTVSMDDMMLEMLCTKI
ssDAF-12 act: activators of S. stercoralis DAF-12 nuclear receptor; HEK293 ssDAF-12/GRIP1 lit1-tk-luc reporter, luminescence; % of 3 µM dafachronic acid response; activation, % at 6.8 µM; actives 1% (n = 370,000);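 active = activation above the mean over all tested compounds plus 3 SD, cut at about 0.9% in these data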
PolyA inhibitor: inhibitors of polyadenylation in S. cerevisiae; S. cerevisiae SKY197-pL101 polyadenylation reporter, beta-gal luminescence; efflux-impaired pdr1/pdr3 knockout yeast; score 100 = 6 SD above DMSO; activity score, % at 12 µM; actives 0.02% (n = 300,000); AID 1875;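 active = lowest replicate activity score at least 50, where 100 means six control SD above control mean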;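 also: yeast exposed to compound for 9 h at 30 °C; higher score means more reporter readthrough which indicates perturbed polyadenylation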
hcDAF12 agonist: H. contortus DAF-12 activation, primary screen | AID 652067 | actives 1.4% (n = 370,000) | activation, % at 6.8 µM | HEK293 hcDAF-12 lit1-tk-luc reporter, luminescence; 0% DMSO, 100% Δ7-dafachronic acid;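 active = activation above the mean of all tested compounds plus 3 SD, cut at about 5.5% in these data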
hgDAF12 agonist: agonists of H. glycines DAF-12 nuclear receptor; HEK293 GAL4-hgDAF12 UAS-luciferase reporter, agonist luminescence; normalized to butyrate control; activation, % at 6.8 µM; actives 1.8% (n = 370,000); AID 687014;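 active = activation above a cutoff set at the mean of all screened compounds plus 3 SD, cut at about 10% in these data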
DAX1 inh confirm: NR0B1 (human) inhibition, confirmation | actives 87% (n = 2,400) | HEK293T StAR-promoter luciferase reporter, SF-1/DAX-1 repression | shares compounds with DAX1 inh-1 | inhibition, % at 6.8 µM;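 active = inhibition above the average of every tested compound plus 3 SD, cut at about 3.8% in these data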;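 also: active compounds raise luminescence by relieving repression of the StAR reporter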
Target sequence (P51843 whole entry, looked up): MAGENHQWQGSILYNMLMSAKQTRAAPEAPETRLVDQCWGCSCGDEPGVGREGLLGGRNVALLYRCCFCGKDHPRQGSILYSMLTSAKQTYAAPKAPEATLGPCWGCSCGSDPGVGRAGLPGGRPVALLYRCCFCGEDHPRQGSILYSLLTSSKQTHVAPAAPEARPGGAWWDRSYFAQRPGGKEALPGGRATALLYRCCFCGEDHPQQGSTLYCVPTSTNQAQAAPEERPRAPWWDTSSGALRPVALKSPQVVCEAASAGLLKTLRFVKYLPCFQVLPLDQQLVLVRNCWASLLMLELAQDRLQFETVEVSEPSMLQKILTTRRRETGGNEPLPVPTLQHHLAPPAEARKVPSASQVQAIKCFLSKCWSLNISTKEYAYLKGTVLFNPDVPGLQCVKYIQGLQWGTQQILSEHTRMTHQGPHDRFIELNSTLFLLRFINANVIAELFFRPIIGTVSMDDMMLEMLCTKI
SF1 mutant ctr: counter-screen for DAX1 inhibitors: nonselective inhibitors with SF-1 AF2 mutant; AID 652136; HEK293 StAR-luciferase, luminescence; shares compounds with DAX1 inh-1; inhibition, % at 6.8 µM; actives 78% (n = 2,400);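 active = inhibition above the mean of all tested compounds plus 3 SD, cut at about 3% in these data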
LXRb hcDAF ctr: activates human LXR-beta, counter-screen for hcDAF-12 agonists; 3,400 tested, under 10 active; activation, % at 6.8 µM; shares compounds with hcDAF12 agonist; HEK293 Gal4-LXR tk-luc reporter, luminescence, 24 h; normalized: DMSO 0%, positive control 100%;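 active = mean percent activation of the reporter above a cutoff set as the average over tested compounds plus their standard deviation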
hcDAF12 ag: confirmation of H. contortus DAF-12 agonists; shares compounds with hcDAF12 agonist; activation, % at 6.8 µM; actives 61% (n = 3,400); HEK293 hcDAF-12 lit1-tk-luc reporter, luminescence; % of Δ7-dafachronic acid response;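 active = mean activation across triplicate tests above the threshold derived from the earlier primary screen, cut at about 5.5% in these data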
hgDAF12 ag: confirmation of H. glycines DAF-12 agonists. shares compounds with hgDAF12 agonist. HEK293 GAL4-hgDAF12 luciferase reporter, agonist mode; percent of butyrate response. activation, % at 6.8 µM. actives 80% (n = 3,300). AID 743050;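 active = mean activation over triplicate wells above the hit cutoff derived from the earlier primary screen, cut at about 11% in these data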
LXR ag 2: counter-screen for DAF-12 agonists: agonists of human LXR-beta. shares compounds with hgDAF12 agonist. 3,300 tested, under 10 active. activation, % at 6.8 µM. HEK293 Gal4-LXR luciferase reporter, 24 h;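 active = mean activation of the triplicate above a set limit carried over from the primary screen, none filed active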
Of the large screens only hits and unclear results are named; the others gave an inactive call (follow-up assays come after a bar, where shown). In the library only some 4.1% were active in any assay of this set; here they are far more common.

O=[N+]([O-])c1ccc(COc2ccc(CN3CCOCC3)cc2)cc1	DAX1 inh-1 7.7, hgDAF12 agonist 18 (no result: PolyA inhibitor) | DAX1 inh confirm 4.2 | SF1 mutant ctr inactive | hgDAF12 ag inactive | LXR ag 2 inactive
Cc1cc(N(C)C)ccc1N=Nc1ccc2ncccc2c1	DAX1 inh-1 5.2, DAX1 inh-2 5.5, ssDAF-12 act 1.7, hcDAF12 agonist 13, hgDAF12 agonist 15 | DAX1 inh confirm 18 | SF1 mutant ctr 7.6 | LXRb hcDAF ctr inactive | hcDAF12 ag 13 | hgDAF12 ag 18 | LXR ag 2 inactive
C/C(=N\NC(=O)c1nn(C)c(C)c1Br)c1ccc(NC(=O)c2ccoc2C)cc1	DAX1 inh-1 5.5, hcDAF12 agonist 8.5, hgDAF12 agonist 20 | DAX1 inh confirm inactive | SF1 mutant ctr inactive | LXRb hcDAF ctr inactive | hcDAF12 ag inactive | hgDAF12 ag inactive | LXR ag 2 inactive
Cc1ccc(N2CCN(/N=C/C(Cl)=C/c3ccccc3)CC2)cc1	none
CC(C)c1ccc(/C=C/C(=O)Nc2nncs2)cc1	DAX1 inh-1 5.5, hcDAF12 agonist 13, hgDAF12 agonist 19 | DAX1 inh confirm 14 | SF1 mutant ctr 4.8 | LXRb hcDAF ctr inactive | hcDAF12 ag 6.3 | hgDAF12 ag 18 | LXR ag 2 inactive
CC(C)c1ccc(/C=C/c2ccc(=O)n(C)n2)cc1	DAX1 inh-1 5.3, hcDAF12 agonist 6.4, hgDAF12 agonist 19 | DAX1 inh confirm 6.7 | SF1 mutant ctr 3.4 | hgDAF12 ag 14 | LXR ag 2 inactive
COc1cc(SC)ccc1C(=O)Nc1ccccn1	DAX1 inh-1 5.0, ssDAF-12 act 1.0, hcDAF12 agonist 10, hgDAF12 agonist 19 | DAX1 inh confirm 9.6 | SF1 mutant ctr 5.2 | LXRb hcDAF ctr inactive | hcDAF12 ag 7.2 | hgDAF12 ag 14 | LXR ag 2 inactive
COC(=O)c1cc2sccc2n1CC(=O)N(C)c1ccccc1	none
COc1ccc(C(=O)N/N=C/c2c[nH]c3ccccc23)cc1	none
CCOC(=O)[C@]12CCCCC/C=C\1N(Cc1ccc(OC)cc1)C(=O)[C@H]2CC(=O)NCCCCc1ccccc1	none (no result: DAX1 inh-2, PolyA inhibitor)
COc1ccccc1CNC(=O)[C@@H](NC(=O)C1CCN(C(=O)[C@@H]2CCCN2)CC1)C(C)C	none
CC1Sc2ccc(C(=O)Nc3ncccc3O)cc2NC1=O (centres undefined)	DAX1 inh-1 13, hgDAF12 agonist 18 | DAX1 inh confirm 8.3 | SF1 mutant ctr 3.2 | hgDAF12 ag 15 | LXR ag 2 inactive
O=S1(=O)c2ccc(N3CCSCC3)cc2Oc2ccccc2CN1Cc1cn(Cc2ccc(F)cc2)nn1	none (no result: DAX1 inh-2, PolyA inhibitor)
Cc1ccc2nc(-c3ccc(NC(=O)C(C)N4C(=O)c5ccccc5C4=O)cc3)sc2c1 (centres undefined)	DAX1 inh-1 6.2, hcDAF12 agonist 8.6, hgDAF12 agonist 21 | DAX1 inh confirm 8.8 | SF1 mutant ctr 5.8 | LXRb hcDAF ctr inactive | hcDAF12 ag inactive | hgDAF12 ag 13 | LXR ag 2 inactive
COc1ccc(C=NNc2nc3ccccc3s2)cc1	DAX1 inh-1 11, ssDAF-12 act 0.9, hcDAF12 agonist 14, hgDAF12 agonist 17 (no result: PolyA inhibitor) | DAX1 inh confirm 22 | SF1 mutant ctr 12 | LXRb hcDAF ctr inactive | hcDAF12 ag 13 | hgDAF12 ag 16 | LXR ag 2 inactive
Oc1cccc2ccc(/C=C/c3ccccc3Br)nc12	none
Cc1ccc2nc(-c3ccc(NC(=S)NC4CC(C)(C)NC(C)(C)C4)cc3)sc2c1	DAX1 inh-1 7.5, DAX1 inh-2 4.4, hgDAF12 agonist 19 | DAX1 inh confirm 12 | SF1 mutant ctr 10 | hgDAF12 ag 17 | LXR ag 2 inactive
CCCCNC(=O)NC1CCN(CC(=O)Nc2ccc3c(c2)OCCO3)CC1	none (no result: DAX1 inh-2, PolyA inhibitor)
CC(C)CC(NC(=O)OCc1ccccc1)C(=O)NCC(=O)NCC(=O)OCc1ccccc1 (centres undefined)	none (no result: DAX1 inh-2, PolyA inhibitor)
CCc1ccc2cc3c(cc2n1)C(=O)c1ccccc1-3	DAX1 inh-1 9.5, ssDAF-12 act 3.6, hcDAF12 agonist 17, hgDAF12 agonist 21 (no result: DAX1 inh-2, PolyA inhibitor) | DAX1 inh confirm 11 | SF1 mutant ctr 6.4 | LXRb hcDAF ctr inactive | hcDAF12 ag 16 | hgDAF12 ag 23 | LXR ag 2 inactive
CCCNC(=S)N1CCC(C(=O)c2ccc(F)cc2)CC1	none
CC(=O)NC(C)(c1ccccc1)c1nc(-c2cccc(C(F)(F)F)c2)cs1 (centres undefined)	none (no result: DAX1 inh-2, PolyA inhibitor)
CCNC(=S)NNC(=O)c1cc(-c2ccc(OCC)cc2)nc2ccccc12	DAX1 inh-1 7.7, ssDAF-12 act 1.3, hcDAF12 agonist 9.0, hgDAF12 agonist 16 | DAX1 inh confirm 17 | SF1 mutant ctr 8.6 | LXRb hcDAF ctr inactive | hcDAF12 ag 12 | hgDAF12 ag 25 | LXR ag 2 inactive
COC(=O)[C@]12C[C@H](CC(=O)NCCCCc3ccccc3)C(=O)N(CCC3=CCCCC3)C1=C[C@H](C1CCCC1)O[C@@H]2C	none (no result: DAX1 inh-2, PolyA inhibitor)
c1ccc(N/N=C(\Cc2nc3ccccc3[nH]2)c2ccccc2)cc1	none
c1ccc2c(c1)oc1c(NCCN3CCOCC3)ncnc12	none
CNc1cc(-c2cccc(N(C)C)c2)ncn1	DAX1 inh-1 7.2, ssDAF-12 act 1.3, hgDAF12 agonist 18 (no result: DAX1 inh-2, PolyA inhibitor) | DAX1 inh confirm 16 | SF1 mutant ctr 5.9 | hgDAF12 ag 15 | LXR ag 2 inactive
O=C(CSC(=S)N1CCCC1)c1ccccc1	DAX1 inh-1 9.6, hgDAF12 agonist 18 | DAX1 inh confirm 9.5 | SF1 mutant ctr 7.4 | hgDAF12 ag 14 | LXR ag 2 inactive
O=C(O)c1ccc(Nc2nc(-c3ccccc3)cs2)cc1	DAX1 inh-1 5.0, hgDAF12 agonist 15 | DAX1 inh confirm 13 | SF1 mutant ctr 7.7 | hgDAF12 ag 16 | LXR ag 2 inactive
